Test results reported in PubChem BioAssay.

Test: probe aLefty1 binding on compound microarray – biochemical, small-molecule microarray, 635/667 nm fluorescence, primary screen (AID 1153);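 also: score merges spot fluorescence with signal-to-noise ratio from the scanned slide images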
Details: higher = more signal

Row | Structure (SMILES) | composite z-score
1 | C=CCN1C(=O)[C@@]2(Cc3ccccc31)N=C(c1ccc(OCCCO)cc1)O[C@H]2c1ccccc1 | 0.481
2 | [N-]=[N+]=Nc1ccccc1[C@@H]1OC(c2ccc(OCCCO)cc2)=N[C@]1(CCS(=O)(=O)c1ccccc1)C(N)=O | 0.572
3 | CN(C)C(=O)[C@@]1(CCS(=O)(=O)c2ccccc2)COC(c2ccc(OCCCO)cc2)=N1 | 0.0244
4 | CCOC(=O)C[C@H]1[C@H](OC(=O)c2cc3ccccc3oc2=O)[C@@H](NC(=O)c2ccccc2)c2cc(OCCCO)ccc2N1C(=O)c1ccc2ccccc2n1 | -0.0969
5 | C=CCOC(=O)[C@H]1[C@@H]2C(=O)O[C@@H](c3ccccc3)[C@@H](c3ccccc3)N2[C@@H](c2ccc(OCCOC(=O)[C@H]3C[C@H]4C(=O)N[C@@H](CCCCNC(C)=O)C(=O)N4[C@H]3c3cccc(OCCO)c3)cc2)[C@]12C(=O)Nc1ccccc12 | 0.179
6 | CC(C)C(CO)N1C(=O)[C@@H]2C3C(=O)OCCC/C=C\[C@H]3OC23C=CCN(CCN2CCOCC2)C(=O)[C@@H]13 (some centres undefined) | -0.07
7 | O=C(NCCN1CCOCC1)C1N=C(c2ccc(OCCCO)cc2)N(c2ccccc2)O1 (centres undefined) | 0.0709
8 | COC(=O)[C@@]1(Cc2ccccc2)[C@H]2c3cc(C(=O)N4CCCC4)n(Cc4ccc(S(C)(=O)=O)cc4)c3C[C@H]2CN1C(=O)c1ccccc1 | 0.198
9 | O=C1[C@@]23C=C(Br)[C@H](C[C@@H]2CCOC3)[C@@]12CO2 | -0.216
10 | O=C(c1ccccc1)N1C(=O)[C@]2(COC(c3ccc(OCCCO)cc3)=N2)Cc2ccccc21 | 0.638
11 | Cc1nc2cc(Br)ccc2c(=O)o1 | 0.442
12 | CCCCC(CC)C(O)C1C=CC2C(=O)N(Cc3ccccc3)C(=O)C2N1n1cnnc1 (centres undefined) | 0.0903
13 | CC(C)C(O)C1C=CC2C(=O)NC(=O)C2N1Nc1ccc(Cl)cc1Cl (centres undefined) | -0.114
14 | COCCOC(=O)N1C(=O)[C@@]2(c3ccccc31)[C@H](c1ccc(O)cc1)N1[C@H](c3ccccc3)[C@H](c3ccccc3)OC(=O)[C@H]1[C@@H]2C(=O)Nc1nc2ccccc2s1 | 0.541
15 | CC(C)C(=C=CC[C@@H](O)c1ccc(OCCO)cc1)C[C@@H](O)COCc1ccccc1 | 0.0341
16 | O=C1C2C=CC(C(O)Cc3ccccc3)N(n3cnnc3)C2C(=O)N1Cc1ccccc1 (centres undefined) | 0.333
17 | COCCOC(=O)N1C(=O)[C@@]2(c3cc(C#Cc4ccc(OC)cc4)ccc31)[C@H](c1ccc(O)cc1)N1[C@H](c3ccccc3)[C@H](c3ccccc3)OC(=O)[C@H]1[C@@H]2C(=O)N1CCc2cc(OC)c(OC)cc2C1 | 0.134
18 | COc1cc2c(cc1O)C(C1CC1)N(Cc1sc3ccccc3c1Cl)CC2 (centres undefined) | -0.0162
19 | CC(C)C(=C=CC[C@H](O)c1ccc(OCCO)cc1)CCO | 0.0945
20 | CC(=O)NCCCC[C@@H]1NC(=O)[C@@H]2C[C@H](C(=O)NCCCCCNC(=O)CS)[C@H](c3cccc(OCCO)c3)N2C1=O | 0.0536
21 | NC(=O)NCC#Cc1ccc2c(c1)[C@]1(C(=O)N2)[C@H](c2ccc(O)cc2)N2[C@H](c3ccccc3)[C@H](c3ccccc3)OC(=O)[C@H]2[C@@H]1C(=O)O | -0.573
22 | COc1cc(Br)cc(C(O)C2C=CC3C(=O)N(C)C(=O)C3N2N2CCCCC2)c1OC (centres undefined) | 0.152
23 | COc1ccc(CCNC(=O)[C@@H]2c3ccccc3C(=O)N(Cc3ccccc3Cl)[C@H]2c2ccc(CO)cc2)cc1 | -0.0999
24 | CCCCN1CC=CC23O[C@@H]4C=CCCOC(=O)C4[C@H]2C(=O)N(CCCCCCO)[C@@H]3C1=O (some centres undefined) | -0.147
25 | CCOC(=O)C[C@H]1[C@H](OC(=O)c2ccc(C(=O)c3ccccc3)cc2)[C@@H](NC(=O)c2ccccc2)c2cc(OCCCO)ccc2N1C(=O)c1ccc2ccccc2n1 | -0.328
26 | C=CCOC(=O)[C@H]1[C@@H]2C(=O)O[C@@H](c3ccccc3)[C@@H](c3ccccc3)N2[C@@H](c2ccc(OCCOC(=O)[C@H]3C[C@H]4C(=O)N[C@@H](CCCC[N+](C)(C)C)C(=O)N4[C@H]3c3ccc(O)cc3)cc2)[C@]12C(=O)Nc1ccc(I)cc12 | 0.275
27 | CC(CO)N1C(=O)[C@@H]2C3C(=O)OCCC/C=C\[C@H]3OC23C=CCN(C(C)(C)C)C(=O)[C@@H]13 (some centres undefined) | -0.0984
28 | CC1CC/C=C\[C@H]2OC34C=CCN(C(C)(C)C)C(=O)[C@H]3N(C(C)CO)C(=O)[C@@H]4C2C(=O)O1 (some centres undefined) | -0.0984
29 | COc1ccc(C#Cc2ccc3c(c2)[C@]2(C(=O)N3)[C@H](C(=O)Nc3nc4ccccc4s3)[C@H]3C(=O)O[C@H](c4ccccc4)[C@H](c4ccccc4)N3[C@@H]2c2ccc(O)cc2)cc1 | 1.1
